PubChem BioAssay AID686978 (National Center for Advancing Translational Sciences (NCATS), 2013)
Among all 420,000 compounds or so, about 64,000 (15%) were called active. Another 27% or so got no clear call; they are omitted. The call rests on the fitted dose curve; in most records, active means well fitted inhibition curve with a large enough effect; inconclusive means small, poorly fitted or top-dose-only effect; inactive means flat fitted curve, though single readings scatter. Only a sample is shown. Entries that show only a call come without a potency.

assay: qHTS for Inhibitors of human tyrosyl-DNA phosphodiesterase 1 (TDP1): qHTS in cells in absence of CPT; details: DT40 Tdp1-/- hTDP1 cells, no CPT, ATP luminescence, 48 h; activity change, negative = growth inhibition: at 46.2 µM (top of the series); further: nearly all actives have a fitted effect of over 55% in size
Method in brief: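 Stably hTDP1-transfected Tdp1-null chicken DT40 cells were treated with library compounds minus camptothecin and grown for at least 48 hr at 37 °C, after which cellular ATP was quantified by luminescence.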
Potency means the concentration at half of the fitted maximal effect.

SMILES | Potency
CN1/C(=c2/s/c(=C3/C(=O)N(c4ccccc4)NC3=Nc3ccccc3)n(C)c2=O)C(C)(C)c2ccccc21 | 11.6 µM (active)
Cc1ccc(NC(=S)NC2CCCC2)cc1 | inactive
Cc1ccccc1CNC(=O)Cn1c(C)c2cnn(-c3ccccc3)c(=O)c2c1C | inactive
O=C(COC(=O)c1cnc(Cl)c(Cl)c1)NCc1ccco1 | inactive
COc1ccc(OC)c(S(=O)(=O)N(C)CC(=O)N2CCN(c3ccccc3)CC2)c1 | inactive
O=C(CSc1nnc(CN2CCCC2)n1-c1ccc(F)cc1)c1ccc2c(c1)OCO2 | 20.6 µM (active)
CCOc1ccc(Cn2nnc(C(=O)NCc3ccccc3)c2N)cc1 | inactive
CN(C)C1=NC[C@H](Cc2ccccc2)N1CCc1ccc(F)cc1 | inactive
Cc1ccc(-c2nn(-c3ccc(F)cc3)cc2C(=O)NCC(c2cccs2)N2CCOCC2)cc1 (configuration not stated) | 14.6 µM (active)
CCOc1ccc(NC(=O)c2ccc(NC(=O)CN3C(=O)C(=O)N(CC(C)C)C3=O)cc2)cc1 | inactive
CCc1nnc(NC(=O)Cc2cccs2)s1 | inactive
CC(=O)C1C(c2ccc(Cl)cc2)NC(=O)NC1(O)C(F)(F)F (configuration not stated) | inactive
CCOC(=O)C1=C(CN2CCc3ccccc32)NC(=O)NC1c1cc(C)ccc1C (configuration not stated) | 12.6 µM (active)
CN=C1SC(CC(=O)Nc2ccc(C(=O)O)cc2)C(=O)N1C (configuration not stated) | inactive
CCOCCN(C=O)c1cccc(OC)c1 | inactive
Cc1ccc(O)c(/C=N/NC(=O)COc2ccc3c(C)cc(=O)oc3c2)c1 | 16.4 µM (active)
CCC(=O)N1CCC(C(N)=O)(N2CCCCC2)CC1 | inactive
Cc1nc(-c2ccc(F)cc2)c(CC(=O)Nc2cccc(S(=O)(=O)N3CCOCC3)c2)s1 | inactive
C=CCN(N=Nc1cccc([N+](=O)[O-])c1)c1cccc([N+](=O)[O-])c1 | inactive
Cc1cc2c(cc1C)NC(c1ccccn1)C1=C(CC(C)(C)CC1=O)N2 (configuration not stated) | inactive
CC(C)CC(=O)c1c[nH]c(C(=O)NCc2ccccc2)c1 | inactive

SMILES | Potency
Cc1cc2c(cc1C)NC1(C[C@H]3CCC(=O)N4CC[C@@H](C1)[C@@H]34)C(=NC(C)(C)CC(C)(C)C)N2 (some centres not stated) | 20 µM (active)
C[C@H](CO)N1C[C@H](C)[C@@H](CN(C)S(=O)(=O)c2ccc(F)cc2)Oc2c(NC(=O)Nc3ccccc3)cccc2C1=O | inactive
CC(C)(C)n1nc2c(c1NC(=O)c1cc3ccccc3o1)CSC2 | inactive
COc1cccc(COC(=O)C2CCN(S(=O)(=O)c3cccs3)CC2)c1OC | inactive
O=C(CCn1nnc2ccccc21)OCC(=O)c1ccc([N+](=O)[O-])cc1 | inactive
CCOc1cnc(C(=O)NNC(=O)c2ccccc2Br)o1 | inactive
CC(=O)c1cccc(OCC(=O)OCC(=O)Nc2cc(S(=O)(=O)N3CCCCC3)ccc2C)c1 | inactive
CN(C)C(=O)[C@@H]1C[C@@H](Sc2nc3ccccc3[nH]2)CN1Cc1ccc(Cl)cc1 | inactive
CCn1c(C)cc(=O)cc1-c1ccc(Cl)cc1 | inactive
COc1ccccc1/C=C/C(=O)OCC(=O)NC1CCCCCC1 | inactive
CC1CCc2c(c3ccccc3[nH]c2=O)O1 (configuration not stated) | inactive
CCOC(=O)C1=C(c2ccccc2)NC(=O)NC1c1cc(OCC)c(O)c([N+](=O)[O-])c1 (configuration not stated) | inactive
OCC(O)CN(c1ccccc1)c1ccccc1 (configuration not stated) | inactive
CS(=O)(=O)N1CCC2(CC1)CN(c1ccncc1)C2 | inactive
CCn1c(-c2ccoc2C)n[nH]c1=S | inactive
CSc1ncc(Cl)c(C(=O)Nc2cc(C)ccc2C)n1 | inactive
Cc1ccc2oc(=O)ccc2c1 | inactive
C[C@H](NC(=O)OC(C)(C)C)c1nnc(SCC(=O)Nc2ccc(Br)cc2)o1 | inactive
CC(C)c1nnc(NC(=O)CCC(=O)N2CCN(c3cccc(Cl)c3)CC2)s1 | inactive
COc1cc2[nH]c(O)c(C=O)c2cc1OC | inactive
N/C(=N\OC(=O)CCCC(=O)O)c1ncc(C(F)(F)F)cc1Cl | inactive

SMILES | Potency
CC(C)(C)OC(=O)N1CCC(C(=O)Nc2cccc(C(=O)NCCc3ccccc3)c2)CC1 | 14.6 µM (active)
COc1ccc(CC2c3cc(OC)c(OC)cc3CC[N+]2(C)CCC(=O)OCCCCCOC(=O)CC[N+]2(C)CCc3cc(OC)c(OC)cc3C2Cc2ccc(OC)c(OC)c2)cc1OC (configuration not stated) | 13 µM (active)
COc1ccc(/C=N/NC(=O)CNC(=O)c2ccc(S(=O)(=O)N3CCCC3)cc2)c(OC)c1 | inactive
COc1ccccc1CN1CCCC(N2CCN(c3ccc(F)cc3)CC2)C1 (configuration not stated) | inactive
O=C(COC(=O)c1ccccc1)Nc1ccccc1Sc1ccccc1 | inactive
O=C1CN(C(=O)CN2C(=O)NC3(CCCCC3)C2=O)c2ccccc2N1 | inactive
CCn1c(COc2cccc(OC)c2)nnc1SCC(=O)N1CCOCC1 | inactive
O=C(NNC(=S)NCCCN1CCOCC1)c1ccncc1 | inactive
Cc1ccccc1CSCCNC(=O)C1CCN(S(=O)(=O)Cc2ccccc2)CC1 | inactive
Cc1nc2ccc(N)nc2nc1C | inactive
CCN(CC)CCNC(=O)C1c2ccccc2C(=O)N(C)C1c1cn(C)c2ccccc12 (configuration not stated) | inactive
CC1CCC(N2CC(=O)N(CCC3=CCCCC3)C(c3ccc(F)cc3)C2=O)CC1 (configuration not stated) | 10.3 µM (active)
COCCNC(=O)CN(C(=O)CCC(=O)Nc1cc(C)on1)c1ccc(C)cc1C | inactive
CN(Cc1ccccc1)c1ccc(/C=C/c2ccnc3ccccc23)cc1 | 12.6 µM (active)
COc1ccc(OC)c(NC(=O)N[C@H](Cc2ccccc2)C(=O)NN)c1 | inactive
CCOC(=O)/C(=N\Nc1ccccc1[N+](=O)[O-])c1csc(Nc2ccccc2)n1 | 16.4 µM (active)
CCOc1ccc(-c2n[nH]c3c2C(c2ccccc2OC)N(c2ccc(Br)cc2)C3=O)cc1 (configuration not stated) | 14.6 µM (active)
COc1ccc(-c2cn[nH]c2-c2ccc(OC)cc2)cc1 | inactive
Nc1ncnc2c1ncn2[C@@H]1O[C@H](C(=O)NS(=O)(=O)c2c(Cl)nc3sccn23)[C@@H](O)[C@H]1O | inactive
CCCCCC(=O)Nc1ccc(-c2cn3cccnc3n2)cc1 | inactive
